We go through 6 compounds from PubChem BioAssay (EPA / NIEHS).

Structures are written as SMILES. Active and inactive are the calls of the source. How the source made its calls: active means hit-call score of the fitted dose curve at least 0.9, where 1 is the maximum; inactive means score below 0.9.

Holding throughout (details): mRNA level, 48 h; actives raise or lower the signal
Read-out in experiment [1]: Ezrin (EZR), EZR (gene 7430)
The experiment is described as follows: LTEA_HepaRG_EZR: Life Technologies and Expression Analysis (LTEA) Assay for Ezrin (EZR) using HepaRG (AID 2283491). The procedure, abridged: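 EZR transcript levels came from Fluidigm qRT-PCR and were normalized to three housekeeping genes after 48 h chemical exposure of HepaRG cells. Dosing used an 8-point half-log series with a 100 uM top concentration in 0.5% DMSO, tested in duplicate; both directions were fitted versus vehicle.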

Read-out in experiment [2]: Cytochrome P450 3A7 (Homo sapiens) (UniProt P24462)
The experiment is described as follows: LTEA_HepaRG_CYP3A7: Life Technologies and Expression Analysis (LTEA) Assay for CYP3A7 using HepaRG (AID 2283492). The procedure, abridged: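 Cells were thawed, plated, cultured 48 h, then treated for a further 48 h with chemicals (eight-point half-log series from 100 uM, 0.5% DMSO). RNA was isolated and CYP3A7 expression quantified by qRT-PCR normalised to ACTB, GAPDH and POLR2A.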

Read-out in experiment [3]: Fatty Acid-Binding Protein 1 (FABP1), FABP1 (gene 2168)
The experiment is described as follows: LTEA_HepaRG_FABP1: Life Technologies and Expression Analysis (LTEA) Assay for Fatty Acid-Binding Protein 1 (FABP1) using HepaRG (AID 2283494). Put shortly:
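Differentiated human HepaRG cells exposed 48 h in serum-free induction medium to eight half-log concentrations up to 100 uM (0.5% DMSO), duplicate. FABP1 mRNA by qRT-PCR, normalised to ACTB, GAPDH, POLR2A; bidirectional fitting against DMSO.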

Read-out in experiment [4]: Cytochrome P450 7A1 (Homo sapiens) (UniProt P22680)
In words: LTEA_HepaRG_CYP7A1: Life Technologies and Expression Analysis (LTEA) Assay for Cytochrome P450 7A1 (CYP7A1) using HepaRG (AID 2283496). The procedure, abridged: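 HepaRG cells plated 48 h, then switched to serum-free induction medium and exposed in duplicate for 48 h to 8-point half-log series from 100 uM in 0.5% DMSO. CYP7A1 mRNA by qRT-PCR (TaqMan), normalized to ACTB/GAPDH/POLR2A; bidirectional fit versus DMSO.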

Read-out in experiment [5]: Glutathione S-Transferase (GSTA2), GSTA2 (gene 2939)
In words: LTEA_HepaRG_GSTA2: Life Technologies and Expression Analysis (LTEA) Assay for Glutathione S-Transferase (GSTA2) using HepaRG (AID 2283497). Put shortly: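 Differentiated human HepaRG cells were exposed in duplicate for 48 h in serum-free induction medium, 8 points from 100 uM top in half-log steps, 0.5% DMSO. GSTA2 mRNA was measured by TaqMan qRT-PCR, normalized to ACTB, GAPDH and POLR2A; bidirectional fit versus DMSO.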

Read-out in experiment [6]: Glutamate-cysteine ligase catalytic (GCLC), GCLC (gene 2729)
In words: LTEA_HepaRG_GCLC: Life Technologies and Expression Analysis (LTEA) Assay for Glutamate-cysteine ligase catalytic (GCLC) using HepaRG (AID 2283498). Put shortly: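 Differentiated HepaRG cells exposed 48 h in serum-free induction medium, eight-point half-log series topping at 100 uM in 0.5% DMSO, duplicates. GCLC mRNA by qRT-PCR normalized to ACTB, GAPDH and POLR2A, fitted bidirectionally versus DMSO.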

Read-out in experiment [7]: growth arrest and DNA damage 45 (GADD45G), GADD45G (gene 10912)
In words: LTEA_HepaRG_GADD45G: Life Technologies and Expression Analysis (LTEA) Assay for growth arrest and DNA damage 45 (GADD45G) using HepaRG (AID 2283499). Put shortly:
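Human hepatic HepaRG line treated 48 h with chemicals (eight concentrations, half-log steps from 100 uM); transcript induction or repression of GADD45G scored by qRT-PCR versus DMSO vehicle.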

Read-out in experiment [8]: Glutamate-cysteine ligase regulatory (GCLM), GCLM (gene 2730)
The experiment is described as follows: LTEA_HepaRG_GCLM: Life Technologies and Expression Analysis (LTEA) Assay for Glutamate-cysteine ligase regulatory (GCLM) using HepaRG (AID 2283500). Put shortly: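 Differentiated HepaRG cells exposed 48 h in serum-free induction medium to eight half-log concentrations up to 100 uM (0.5% DMSO). GCLM mRNA by TaqMan qRT-PCR, normalized to ACTB, GAPDH and POLR2A; bidirectional fit versus DMSO.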

Read-out in experiment [9]: Glutathione S-transferase M3 (GSTM3), GSTM3 (gene 2947)
In words: LTEA_HepaRG_GSTM3: Life Technologies and Expression Analysis (LTEA) Assay for Glutathione S-transferase M3 (GSTM3) using HepaRG (AID 2283501). Put shortly:
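Changes in GSTM3 expression, an oxidative-stress marker, were scored by bidirectional curve fitting against 0.5% DMSO vehicle. Human HepaRG cultures received chemicals for 48 h in duplicate, highest concentration 100 uM with half-log dilutions.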

Read-out in experiment [10]: Heat shock 70 kDa protein 1 (HSPA1A), gene 3303
In words: LTEA_HepaRG_HSPA1A: Life Technologies and Expression Analysis (LTEA) Assay for Heat shock 70 kDa protein 1 (HSPA1A) using HepaRG (AID 2283502). The procedure, abridged:
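Human HepaRG cells in serum-free induction medium were exposed in duplicate for 48 h to 8 half-log concentrations, highest 100 uM, in 0.5% DMSO. HSPA1A mRNA read by TaqMan qRT-PCR, normalized to ACTB, GAPDH, POLR2A, fitted bidirectionally against DMSO.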

Read-out in experiment [11]: Hypoxia-inducible factor 1-alpha (Homo sapiens) (UniProt Q16665)
In words: LTEA_HepaRG_HIF1A: Life Technologies and Expression Analysis (LTEA) Assay for Hypoxia-inducible factor 1 (HIF1A) Trancription factor using HepaRG (AID 2283503). The procedure, abridged:
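Differentiated HepaRG cells in serum-free induction medium exposed 48 h, in duplicate, to 8-point half-log series from 100 uM in 0.5% DMSO. HIF1A mRNA measured by TaqMan qRT-PCR, normalized to ACTB/GAPDH/POLR2A, fitted bidirectionally versus DMSO.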

Read-out in experiment [12]: 3-Hydroxy-3-Methylglutaryl-CoA Synthase 2 (HMGCS2), HMGCS2 (gene 3158)
In words: LTEA_HepaRG_HMGCS2: Life Technologies and Expression Analysis (LTEA) Assay for 3-Hydroxy-3-Methylglutaryl-CoA Synthase 2 (HMGCS2) using HepaRG (AID 2283504). Put shortly: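 Expression of HMGCS2 in human HepaRG liver cells is measured by qRT-PCR 48 h after dosing (highest 100 uM, half-log series, 0.5% DMSO). Values come from bidirectional concentration-response fitting with DMSO as baseline.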

Read-out in experiment [13]: HGF (gene 3082)
The experiment is described as follows: LTEA_HepaRG_HGF: Life Technologies and Expression Analysis (LTEA) Assay for Hepatocyte Growth Facto (HGF) using HepaRG (AID 2283505). Put shortly:
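Gain or loss of HGF mRNA in human HepaRG liver cells after 48 h chemical exposure; eight concentrations up to 100 uM with 0.5% DMSO vehicle, quantified by TaqMan qRT-PCR.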

Read-out in experiment [14]: Insulin Like Growth Factor 1 (IGF1), IGF1 (gene 3479)
In words: LTEA_HepaRG_IGF1: Life Technologies and Expression Analysis (LTEA) Assay for Insulin Like Growth Factor 1 (IGF1) using HepaRG (AID 2283506). The procedure, abridged: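 Differentiated HepaRG cells in serum-free induction medium, exposed 48 h in duplicate to 8 half-log concentrations up to 100 uM in 0.5% DMSO. IGF1 mRNA by Fluidigm qRT-PCR, normalised to ACTB, GAPDH and POLR2A.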

Read-out in experiment [15]: Intercellular Adhesion Molecule 1 (ICAM1), ICAM1 (gene 3383)
In words: LTEA_HepaRG_ICAM1: Life Technologies and Expression Analysis (LTEA) Assay for Intercellular Adhesion Molecule 1 (ICAM1) using HepaRG (AID 2283507). The procedure, abridged: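 Gain or loss of transcript in HepaRG hepatic cells is quantified by qRT-PCR after 48 h chemical exposure (up to 100 uM, half-log steps), with DMSO as baseline.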

Read-out in experiment [16]: Insulin-like growth factor-binding protein 1 (IGFBP1), IGFBP1 (gene 3484)
In words: LTEA_HepaRG_IGFBP1: Life Technologies and Expression Analysis (LTEA) Assay for Insulin-like growth factor-binding protein 1 (IGFBP1) using HepaRG (AID 2283508). Put shortly:
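mRNA induction or loss was quantified by qRT-PCR after 48 h chemical exposure of human HepaRG cells, with 0.5% DMSO as vehicle and baseline. Concentration-response over eight points up to 100 uM.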

Read-out in experiment [17]: Interleukin 6 (IL6), IL6 (gene 3569)
In words: LTEA_HepaRG_IL6: Life Technologies and Expression Analysis (LTEA) Assay for Interleukin 6 (IL6) using HepaRG (AID 2283509). Put shortly: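 HepaRG cells exposed in duplicate for 48 h to eight half-log concentrations, top 100 uM, in 0.5% DMSO serum-free induction medium. mRNA measured by qRT-PCR, normalized to ACTB, GAPDH and POLR2A. Bidirectional fit versus DMSO.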

Read-out in experiment [18]: Interleukin 6 Receptor (IL6R), IL6R (gene 3570)
The experiment is described as follows: LTEA_HepaRG_IL6R: Life Technologies and Expression Analysis (LTEA) Assay for Interleukin 6 Receptor (IL6R) using HepaRG (AID 2283510). Put shortly: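 Differentiated HepaRG cells, plated 48 h, then exposed in duplicate for 48 h in serum-free induction medium to 8 half-log concentrations (top 100 uM, 0.5% DMSO). IL6R mRNA measured by TaqMan qRT-PCR, normalized to ACTB/GAPDH/POLR2A; bidirectional fit vs DMSO.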

Read-out in experiment [19]: CYP3A5 (gene 1577)
In words: LTEA_HepaRG_CYP3A5: Life Technologies and Expression Analysis (LTEA) Assay for CYP3A5 using HepaRG (AID 2283493). The procedure, abridged: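 HepaRG cells, plated 48 h then in serum-free induction medium, dosed in duplicate for 48 h with eight half-log concentrations up to 100 uM in 0.5% DMSO. Gene mRNA by Fluidigm TaqMan qRT-PCR, normalized to ACTB, GAPDH, POLR2A.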

Sequence of Cytochrome P450 3A7 (Homo sapiens) (P24462 whole entry, looked up): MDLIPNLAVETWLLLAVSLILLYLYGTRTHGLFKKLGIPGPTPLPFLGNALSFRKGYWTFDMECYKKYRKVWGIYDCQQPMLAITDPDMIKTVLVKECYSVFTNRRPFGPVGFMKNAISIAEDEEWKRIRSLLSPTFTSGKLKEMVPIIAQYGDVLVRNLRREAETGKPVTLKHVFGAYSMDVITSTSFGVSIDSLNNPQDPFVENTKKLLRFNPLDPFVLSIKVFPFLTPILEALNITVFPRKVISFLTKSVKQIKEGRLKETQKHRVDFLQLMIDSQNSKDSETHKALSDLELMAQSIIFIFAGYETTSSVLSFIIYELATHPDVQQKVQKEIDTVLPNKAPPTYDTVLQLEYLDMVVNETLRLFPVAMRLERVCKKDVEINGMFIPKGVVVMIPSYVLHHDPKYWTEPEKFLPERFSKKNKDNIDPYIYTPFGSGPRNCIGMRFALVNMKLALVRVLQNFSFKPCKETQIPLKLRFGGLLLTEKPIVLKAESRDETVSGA
Sequence of Hypoxia-inducible factor 1-alpha (Homo sapiens) (Q16665 whole entry, looked up): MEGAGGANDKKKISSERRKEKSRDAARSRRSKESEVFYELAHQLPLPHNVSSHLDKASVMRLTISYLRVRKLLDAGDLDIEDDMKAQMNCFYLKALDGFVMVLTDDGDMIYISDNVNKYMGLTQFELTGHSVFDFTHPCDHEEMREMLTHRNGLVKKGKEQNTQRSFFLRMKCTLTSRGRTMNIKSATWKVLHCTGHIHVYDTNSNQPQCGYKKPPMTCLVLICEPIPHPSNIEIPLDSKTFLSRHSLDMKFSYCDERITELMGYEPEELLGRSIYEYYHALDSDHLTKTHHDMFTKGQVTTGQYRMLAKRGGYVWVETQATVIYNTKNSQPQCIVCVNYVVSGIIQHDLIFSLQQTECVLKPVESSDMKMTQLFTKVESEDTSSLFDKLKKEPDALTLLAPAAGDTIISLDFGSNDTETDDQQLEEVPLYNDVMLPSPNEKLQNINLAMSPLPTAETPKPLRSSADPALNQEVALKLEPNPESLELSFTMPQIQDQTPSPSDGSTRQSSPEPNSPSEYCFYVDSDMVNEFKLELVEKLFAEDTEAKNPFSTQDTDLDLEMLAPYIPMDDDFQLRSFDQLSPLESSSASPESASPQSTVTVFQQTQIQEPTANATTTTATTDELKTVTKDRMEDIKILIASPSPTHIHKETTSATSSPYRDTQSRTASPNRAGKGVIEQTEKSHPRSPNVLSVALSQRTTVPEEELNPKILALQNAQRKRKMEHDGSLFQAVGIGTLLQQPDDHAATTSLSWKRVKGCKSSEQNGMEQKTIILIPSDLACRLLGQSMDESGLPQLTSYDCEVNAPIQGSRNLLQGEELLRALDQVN

As to `CCCCC(CC)COC(=O)CCCCC(=O)OCC(CC)CCCC` (stereo not drawn), the result in experiment [1], in experiment [2], in [3], in experiment [4], in experiment [5] and in experiment [6] was inactive. The compound was classed as inactive in [7], in [8], in experiment [9], in experiment [10], in experiment [11] and in [12]. For the same compound, the call in [13], in experiment [14], in experiment [15], in experiment [16], in [17] and in [18] was inactive.

Take `C=C(C)C(=O)OCCC(F)(F)C(F)(F)C(F)(F)C(F)(F)C(F)(F)C(F)(F)F`: the compound was called inactive in experiment [1], in experiment [2], in [3], in experiment [4], in experiment [5] and in experiment [6]. The compound was classed as inactive in experiment [7], in experiment [8], in experiment [9], in experiment [10], in experiment [11] and in experiment [12]. For the same compound, the compound was called inactive in [13], in experiment [14], in experiment [16], in experiment [17] and in experiment [18].

For `CN1CCC[C@H]1c1cccnc1`, the result in [1], in [2], in experiment [3], in [4], in experiment [5] and in experiment [6] was inactive. For the same compound, the call in experiment [7], in [8], in experiment [9], in experiment [10], in experiment [12] and in experiment [13] was inactive. Also, the result in experiment [14], in experiment [16], in [17] and in [18] was inactive.

The AC50 is the concentration giving half of the maximal activity seen. As for `CC#C[C@]1(O)CC[C@H]2[C@@H]3CCC4=CC(=O)CCC4=C3[C@@H](c3ccc(N(C)C)cc3)C[C@@]21C`, the AC50 was 50 µM (active) in experiment [1]; 35.1 µM (active) in experiment [3]; 43.6 µM (active) in experiment [4]; 71.5 µM (active) in experiment [5]; 28.4 µM (active) in [6]; 40.8 µM (active) in experiment [7]. In addition, the AC50 is 31.6 µM (active) in experiment [8]; 85.5 µM (active) in [11]; 75.9 µM (active) in [12]; 85.2 µM (active) in experiment [13]; 68.4 µM (active) in experiment [14]; 23.6 µM (active) in experiment [16]. For the same compound, the AC50 in [17] was 37.4 µM (active); in [18] it was 12.9 µM (active). In addition, the outcome in experiment [19], in [9] and in experiment [10] was inactive.

With `OC1CCCCC1`, the compound was called inactive in [1], in experiment [2], in [3], in experiment [4], in experiment [5] and in experiment [6]. Further, the compound was classed as inactive in experiment [7], in experiment [8], in experiment [9], in experiment [10], in [11] and in [12]. Also, the result in [13], in [14], in experiment [15], in experiment [16], in experiment [17] and in experiment [18] was inactive.

For the compound `ClC1=C(Cl)C(Cl)(Cl)C(Cl)=C1Cl`, the compound was classed as inactive in [1], in [2], in experiment [3], in experiment [4], in experiment [5] and in experiment [6]. Moreover, the compound was called inactive in [7], in experiment [8], in [9], in [10], in experiment [11] and in experiment [12]. For the same compound, the call in experiment [13], in [14], in experiment [16], in experiment [17] and in experiment [18] was inactive.
